Compound activity: PubChem BioAssay, The Scripps Research Institute Molecular Screening Center
ZTA counter – counter-screen for EBNA-1 inhibitors: inhibitors of Epstein-Barr virus ZTA; ZTA-DNA binding, fluorescence polarization; inhibition, % at 11 µM; 0.15% of 320,000 active; AID 2234; in the data active = inhibition above about 33%
EBNA-1 inh – EBNA-1 DNA-binding inhibitors, primary screen, biochemical, fluorescence polarization; inhibition, % at 14.8 µM; 0.34% of 300,000 active; in the data active = inhibition above about 28%
PAFAH1B3 FP inh – PAFAH1B3 enzyme inhibitors, primary screen, biochemical, fluorescence polarization, human. Platelet-activating factor acetylhydrolase IB subunit alpha1 (Homo sapiens), Q15102. recombinant PAFAH1B3, FP-rhodamine probe. inhibition, % at 3.39 µM. 0.28% of 340,000 active;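 active = inhibition above the screen-wide average of all tested compounds plus 3 SD, cut at about 25% in these data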;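 note: 0% = enzyme with DMSO only and 100% = wells lacking PAFAH1B3 protein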
PAFAH2 FP inh – PAFAH2 enzyme inhibitors, primary screen, biochemical, fluorescence polarization, human; Platelet-activating factor acetylhydrolase 2, cytoplasmic (Homo sapiens), Q99487; recombinant PAFAH2, FP-rhodamine activity probe; inhibition, % at 3.39 µM; 0.99% of 340,000 active;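 active = inhibition above the mean over all tested compounds plus 3 SD, cut at about 30% in these data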;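 note: inhibitors block probe labeling of enzyme so polarization drops; 0% = enzyme with DMSO and 100% = wells lacking PAFAH2 protein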
PAFAH1B2 inh – PAFAH1B2 enzyme inhibitors, primary screen, biochemical, fluorescence polarization, human. inhibition, % at 3.39 µM. AID 492953, 2010. 1.2% of 340,000 active. recombinant PAFAH1B2, FP-rhodamine activity probe;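 active = inhibition above the mean of all tested compounds plus 3 SD, cut at about 24% in these data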;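 note: 0% = enzyme with DMSO and 100% = wells lacking PAFAH1B2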
pPAFAH FP inh – pPAFAH enzyme inhibitors, primary screen, biochemical, fluorescence polarization, human | Platelet-activating factor acetylhydrolase (Homo sapiens), Q13093 | recombinant pPAFAH, FP-rhodamine probe fluorescence polarization | inhibition, % at 3.39 µM | 1.5% of 330,000 active;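 active = inhibition above the mean inhibition across the screen plus 3 SD, cut at about 25% in these data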;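 note: inhibitors block binding of the rhodamine activity-based probe so polarization drops; 0% = enzyme with DMSO and 100% = wells lacking pPAFAH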
Target sequence (Q13093 whole entry, looked up): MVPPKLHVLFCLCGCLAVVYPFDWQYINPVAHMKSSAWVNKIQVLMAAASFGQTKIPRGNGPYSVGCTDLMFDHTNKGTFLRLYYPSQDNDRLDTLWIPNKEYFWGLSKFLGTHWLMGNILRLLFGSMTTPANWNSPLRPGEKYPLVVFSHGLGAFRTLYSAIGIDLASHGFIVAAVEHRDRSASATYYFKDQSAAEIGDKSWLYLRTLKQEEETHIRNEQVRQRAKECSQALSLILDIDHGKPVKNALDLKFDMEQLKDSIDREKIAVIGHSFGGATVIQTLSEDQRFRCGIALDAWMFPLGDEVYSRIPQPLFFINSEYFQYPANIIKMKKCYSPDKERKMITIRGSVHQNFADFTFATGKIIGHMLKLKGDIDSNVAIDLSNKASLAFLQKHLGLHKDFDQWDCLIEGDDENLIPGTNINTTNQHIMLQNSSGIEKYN
PAFAH2 confirm – PAFAH2 enzyme inhibitors, confirmation, biochemical, fluorescence polarization, human. shares compounds with PAFAH2 FP inh. recombinant PAFAH2, FP-rhodamine activity probe. inhibition, % at 3.39 µM. 65% of 2,300 active;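 active = mean inhibition over three repeats above a set limit taken from the earlier primary screen, cut at about 30% in these data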;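 note: inhibitor blocks binding of rhodamine activity probe so polarization falls; 0% = enzyme with DMSO and 100% = wells lacking PAFAH2 protein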
An asterisk follows results filed as active. Shown are actives, neighbours in structure and some others; about 2.9% of the full set was active somewhere.

`C=CCNC(=O)c1sccc1Oc1ccc(F)cc1[N+](=O)[O-]` gave ZTA counter 1, EBNA-1 inh -1, PAFAH1B3 FP inh 6, PAFAH2 FP inh 6, PAFAH1B2 inh 3 and pPAFAH FP inh 4.
Screening CCC(C(=O)OC)n1cnc2scc(-c3ccc(C)c(C)c3)c2c1=O (centres undefined) returned ZTA counter 6, EBNA-1 inh -1, PAFAH1B3 FP inh 7, PAFAH2 FP inh 0, PAFAH1B2 inh -2 and pPAFAH FP inh 3.
Screening O=C(CC1NC2CCCCC2NC1=O)Nc1cccc(C(F)(F)F)c1 (centres undefined) returned ZTA counter -3, EBNA-1 inh -7, PAFAH1B3 FP inh -4, PAFAH2 FP inh 36*, PAFAH1B2 inh -1, pPAFAH FP inh 4 and PAFAH2 confirm 14.
`O=C1CCCC(O)=C1N=Nc1ccc(Cl)c(Cl)c1` gave ZTA counter 3, EBNA-1 inh 5, PAFAH1B3 FP inh -2, PAFAH2 FP inh 33*, PAFAH1B2 inh 4, pPAFAH FP inh 6 and PAFAH2 confirm 9.
Screening CN=c1scc(-c2ccc(F)cc2)n1/N=C/c1ccc(O)c(O)c1 returned PAFAH1B3 FP inh -1, PAFAH2 FP inh 1 and PAFAH1B2 inh 2.
Screening O=C(COC(=O)/C=C/c1ccc(F)cc1)NC1CC1 returned PAFAH1B3 FP inh 1, PAFAH2 FP inh 49*, PAFAH1B2 inh -1, pPAFAH FP inh 2 and PAFAH2 confirm 37*.
For Nc1cc(Cl)ccc1C(=O)OCC(=O)NC1CCCCC1 the results were ZTA counter -6, EBNA-1 inh 12, PAFAH1B3 FP inh 9, PAFAH2 FP inh 33*, PAFAH1B2 inh -2, pPAFAH FP inh -3 and PAFAH2 confirm 31*.
Screening CC(NC(=O)COC(=O)c1cccc(S(=O)(=O)N2CCCC2)c1)c1ccccc1 (centres undefined) returned PAFAH1B3 FP inh 9, PAFAH2 FP inh 53*, PAFAH1B2 inh 5, pPAFAH FP inh 10 and PAFAH2 confirm 40*.
Screening O=C(NC1CCCCC1)C(c1ccncc1)N(Cc1ccc2c(c1)OCO2)C(=O)c1cnsn1 (centres undefined) returned ZTA counter 9, EBNA-1 inh -15, PAFAH1B3 FP inh 0, PAFAH2 FP inh 33*, PAFAH1B2 inh 7, pPAFAH FP inh -2 and PAFAH2 confirm 18.
Screening CCCC(C)NC(=O)COC(=O)c1cccc(NS(C)(=O)=O)c1 (centres undefined) returned ZTA counter 5, EBNA-1 inh 6, PAFAH1B3 FP inh 1, PAFAH2 FP inh 37*, PAFAH1B2 inh 2, pPAFAH FP inh 4 and PAFAH2 confirm 22.
`O=C(COC(=O)C1CC1)Nc1ccc2c(c1)OCO2` gave ZTA counter 2, EBNA-1 inh 7, PAFAH1B3 FP inh -2, PAFAH2 FP inh 67*, PAFAH1B2 inh -2, pPAFAH FP inh 0 and PAFAH2 confirm 54*.
Screening COc1cccc(C(=O)N2CCC(C(=O)NCc3ccco3)CC2)c1 returned ZTA counter 4, EBNA-1 inh -4, PAFAH1B3 FP inh 2, PAFAH2 FP inh 0, PAFAH1B2 inh 2 and pPAFAH FP inh 3.
`COc1ccc(C(=O)Nc2ccc(Cl)c(S(=O)(=O)Nc3ccccc3OC)c2)cc1` gave ZTA counter -13, EBNA-1 inh 0, PAFAH1B3 FP inh -7, PAFAH2 FP inh -44, PAFAH1B2 inh -7 and pPAFAH FP inh -13.
Screening CCCCC[C@H](O)/C=C/[C@H]1[C@H](O)CC(=O)[C@@H]1CCCCCCC(=O)O returned ZTA counter -1, EBNA-1 inh 7 and pPAFAH FP inh 1.
